Screening data as filed in PubChem.
Compounds with a hit are over-represented: about 2.4% of the library has one in this group of screens.
eIF4H FP inh: inhibitors of RNA binding by human eIF4H. Q15056. eIF4H fluorescence polarization binding assay. inhibition, % at 35 µM. 290,000 compounds, 0.94% hits. AID 2012;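 further: calls also rest on retests at 20 µM and on dose response follow-up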
eIF4E-4G inh: eIF4E/eIF4G interaction inhibition in translation initiation. P63073+Q04637. TR-FRET eIF4E-eIF4GI(517-606) binding, 2 h. inhibition, % at 21.7 µM. 220,000 compounds, 0.37% hits;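 active means inhibition above about 30%, limit read from the data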;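 further: 0% = full FRET control wells and 100% = background wells lacking eIF4GI fragment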
PERK inhibitor: blocks human PERK kinase | CHO PERK-DD fusion, SEAP luminescence translation reporter | 220,000 compounds, 0.17% hits | inhibition, % at 5.6 µM;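 active means inhibition above the mean inhibition of all tested compounds plus 3 SD, set separately per screening campaign, cut at about 2.9% in these data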;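 further: PERK kinase domain activated by AP20187 dimerizer at 100 nM; 0% = DMSO with dimerizer and 100% = rapamycin at 8.4 µM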
Target sequence (Q9NZJ5 whole entry, looked up, the tested form may be a part): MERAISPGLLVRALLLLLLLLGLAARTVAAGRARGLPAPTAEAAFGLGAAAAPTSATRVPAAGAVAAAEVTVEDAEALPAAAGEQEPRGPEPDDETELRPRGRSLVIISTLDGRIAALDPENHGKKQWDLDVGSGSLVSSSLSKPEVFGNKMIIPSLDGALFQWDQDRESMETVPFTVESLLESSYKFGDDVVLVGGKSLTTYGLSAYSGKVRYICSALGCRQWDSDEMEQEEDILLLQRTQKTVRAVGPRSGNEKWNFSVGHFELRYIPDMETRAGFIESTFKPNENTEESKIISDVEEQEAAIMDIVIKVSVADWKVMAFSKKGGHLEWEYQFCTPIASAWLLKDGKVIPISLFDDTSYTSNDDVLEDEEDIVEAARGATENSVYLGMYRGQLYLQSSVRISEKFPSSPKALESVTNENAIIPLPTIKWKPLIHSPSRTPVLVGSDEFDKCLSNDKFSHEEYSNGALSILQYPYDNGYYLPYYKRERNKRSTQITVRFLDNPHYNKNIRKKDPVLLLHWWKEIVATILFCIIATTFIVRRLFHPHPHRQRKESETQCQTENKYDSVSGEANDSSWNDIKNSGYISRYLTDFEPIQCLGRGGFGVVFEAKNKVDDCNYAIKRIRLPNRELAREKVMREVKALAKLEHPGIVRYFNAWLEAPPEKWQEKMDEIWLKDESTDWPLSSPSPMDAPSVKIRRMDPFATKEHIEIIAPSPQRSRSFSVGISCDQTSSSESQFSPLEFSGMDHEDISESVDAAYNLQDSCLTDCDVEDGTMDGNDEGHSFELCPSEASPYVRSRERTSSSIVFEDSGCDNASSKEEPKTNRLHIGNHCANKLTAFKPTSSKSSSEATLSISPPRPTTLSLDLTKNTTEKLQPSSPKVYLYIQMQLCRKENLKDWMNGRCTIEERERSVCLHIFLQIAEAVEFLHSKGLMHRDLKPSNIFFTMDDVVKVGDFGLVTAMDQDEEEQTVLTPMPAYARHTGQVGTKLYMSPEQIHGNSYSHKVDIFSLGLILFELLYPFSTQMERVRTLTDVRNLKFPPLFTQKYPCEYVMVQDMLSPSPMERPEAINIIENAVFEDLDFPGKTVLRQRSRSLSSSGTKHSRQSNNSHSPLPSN
MLLE-PAM2 inh: inhibitors of microRNA-mediated deadenylation, human PABP1 MLLE binding; P11940; 360,000 compounds, 0.36% hits; AID 588489; inhibition, % at 20 µM; GST-MLLE / FITC-PAM2 fluorescence polarization; in the data active means inhibition above about 35%, passing the limit was not always enough;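 further: plate controls were DMSO wells with GST-MLLE for no effect and wells lacking GST-MLLE protein for full effect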
PfM18AAP inh-1: blocks P. falciparum M18 aspartyl aminopeptidase; inhibition, % at 7.35 µM; 290,000 compounds, 1.2% hits; AID 1822; recombinant PfM18AAP, H-Glu-NHMec fluorogenic cleavage;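 active means inhibition above the campaign mean inhibition over all tested compounds plus 3 SD, cut at about 28% in these data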;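 further: 0% = plate median of test compound wells and 100% = 2 mM ZnCl2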
PABP FP inh: PABP-poly(A) binding inhibition; P11940; PABP-poly(A) RNA binding, fluorescence polarization; inhibition, % at 35 µM; 290,000 compounds, 1% hits; AID 2014;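 further: calls also rest on retests at 20 µM and on dose response follow-up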
PfM18AAP inh-2: PfM18AAP inhibition, confirmation | shares compounds with PfM18AAP inh-1 | recombinant PfM18AAP, H-Glu-NHMec fluorogenic cleavage | inhibition, % at 7.35 µM | 2,400 compounds, 28% hits;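 active means mean inhibition over replicate wells above the hit cutoff set for the earlier primary screen, cut at about 29% in these data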;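 further: 0% = median of test compound wells and 100% = 2 mM ZnCl2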
CTSL1 counter: Cathepsin L (human) inhibition, confirmation; AID 2178; shares compounds with PfM18AAP inh-1; purified cathepsin L1, Z-Leu-Arg-MCA fluorescence; 2,400 tested, under 10 active; inhibition, % at 5.96 µM;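 active means average inhibition across replicates above the hit cutoff set in the earlier primary screen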;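 further: 0% = median of test compound wells and 100% = Z-Phe-Ala-diazomethylketone 1 µM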
* hit, by the source's call; ? = inconclusive; · = not tested or not shown. Unless noted, how the calls were made is not given here.

SMILES	eIF4H FP inh	eIF4E-4G inh	PERK inhibitor	MLLE-PAM2 inh	PfM18AAP inh-1	PABP FP inh	PfM18AAP inh-2	CTSL1 counter
Cc1cc(C)c(C#N)c(SCC(=O)Nc2nonc2N)n1	-10	·	·	2	12	7	·	·
COc1cc(C(c2c(C)[nH][nH]c2=O)c2c(C)[nH][nH]c2=O)cc(OC)c1OC	-8	3	-1	4	35*	-1	6	-2
Oc1ccc(-c2csc(Nc3ncccn3)n2)cc1O	2	-2	-1	8	65*	-7	53*	0
COc1ccc(/C=C/C(=O)Nn2cnnc2)cc1	0	0	1	-9	80*	11	71*	4
O=C(NC1CCCCC1)C1c2ccccc2C(=O)N1Cc1ccc2c(c1)OCO2 (centres undefined)	3	-4	0	-3	-7	-5	·	·
COc1ccc(-n2ccnc(SCC(=O)NC3CCCCC3)c2=O)cc1	-9	·	·	24	11	-4	·	·
COC(=O)c1ccsc1NC(=O)CN1C(=O)CCC1=O	-8	-22	·	2	·	10	·	·
COc1ccc(Cn2nnnc2C(c2cc3ccc(OC)cc3[nH]c2=O)N2CCC(C)CC2)cc1 (centres undefined)	8	-9	0	12	26	13	·	·
CCc1ccc(C(=O)Cc2cc3cccc(OC)c3oc2=O)cc1	9	·	·	4	1	-11	·	·
O=C(COC(=O)CNC(=O)c1ccc(Cl)cc1Cl)NC1CCCCC1	3	·	·	7	-1	1	·	·
CN1CCN(C(=S)c2ccc(N(C)C)cc2)CC1	-2	5	0	22	40*	11	10	1
O=C(CSc1ccc(Cl)cc1)Nn1cnnc1	-2	-3	1	26	40*	1	52*	-5
CCN(C(=O)c1cc(S(=O)(=O)N2CCCCC2)c[nH]1)c1ccc(OC)cc1	-6	·	·	-7	7	4	·	·
CCOc1ccc(NC(=S)c2ccc3ccccc3n2)cc1	5	·	·	26	41*	6	-30	-5
COc1ccc2c(c1)c(=O)oc1cc(OCC(=O)NC3CC3)ccc12	6	-22	-1	-1	-2	-1	·	·
O=C1NN(c2ccccc2)C(=O)/C1=C\c1coc2ccc(O)cc2c1=O	6	7	1	17	37*	17	-4	-6
CSc1ccc(C(=S)N2CCN(C)CC2)cc1	-8	-2	0	26	-1	-1	·	·
CC(=O)c1cccc(NS(=O)(=O)N2CCOCC2)c1	-8	·	·	-7	-1	-3	·	·
CC1C/C(=N/N2C(=O)CSC2=S)CC(C)(C)C1 (centres undefined)	10	3	1	25	38*	1	-20	-3
Cc1cc(C(=O)CSc2ncn[nH]2)c(C)n1-c1cccc(S(=O)(=O)N2CCOCC2)c1	8	0	0	-4	46*	1	24	5
Oc1ccccc1-c1n[nH]c(=S)n1Cc1ccccc1	-7	·	·	-15	9	-8	·	·
O=C(CSc1cn[nH]n1)Nc1cccc(C(=O)O)c1	12	·	·	35	54*	7	12	-6
Cc1c(C=O)c2ccccn2c1C(=O)c1ccccc1Cl	-9	·	·	-3	7	7	·	·
COc1ccc(C(=O)N/N=C(\C)CC(=O)NC2CCCCC2)c(OC)c1	-2	·	·	2	-5	10	·	·
O=c1[nH]c2ccccc2c2nc(-c3cccc(S(=O)(=O)N4CCCC4)c3)nn12	8	-5	1	6	-5	14	·	·
SMILES	eIF4H FP inh	eIF4E-4G inh	PERK inhibitor	MLLE-PAM2 inh	PfM18AAP inh-1	PABP FP inh	PfM18AAP inh-2	CTSL1 counter
O=C(NNS(=O)(=O)c1ccc(F)cc1)c1ccc2c(c1)OCO2	-8	·	·	-6	50*	-5	11	2
CSc1nnc(N2C(=O)C(O)=C(C(=O)c3ccco3)C2c2ccccc2F)s1 (centres undefined)	29	·	·	1	28	36	·	·
Cn1cccc1C(=O)N/N=C/c1c(Cl)cccc1Cl	2	·	·	-6	2	-6	·	·
Cc1[nH]nc2c1C(c1cc(Br)cs1)C(C#N)=C(N)O2 (centres undefined)	4	5	0	2	72*	-4	62*	0
O=C(Nn1cnnc1)c1cc(-c2cccc(Br)c2)nc2ccccc12	-10	-1	2	-37	61*	3	57*	2
COc1ccc(CN2CC(C(=O)NCCc3ccc(C)cc3)CC2=O)cc1 (centres undefined)	-13	0	1	-4	3	2	·	·
Cc1cc(=O)oc2c3c(cc(OCC(=O)Nc4cccnc4)c12)OC(C)(C)CC3	-6	·	·	-10	4	-4	·	·
CCc1ccccc1NC(=O)c1cccc(NC(=O)/C=C/c2ccco2)c1	-2	-4	0	2	-13	-5	·	·
COc1ccccc1NC(=O)NNC(=O)c1ccc2ccccc2c1O	22	·	·	10	33*	6	4	0
COc1ccc(OC)c(CN2CCC(C(=O)N3CCN(c4ccccc4F)CC3)CC2)c1	4	-2	-2	-1	-10	10	·	·
O=c1[nH]c2cc3c(cc2cc1CN(CCN1CCOCC1)C(=S)NCC1CCCO1)OCO3 (centres undefined)	2	0	0	-128	41*	-5	-36	0
Cc1cccc2sc(NNC(=O)c3cc(=O)c4ccccc4o3)nc12	1	-3	2	-62	44*	-2	-1	-4
COc1cccc(/C=N/Nc2nnc(C)n2N)c1O	6	·	·	6	39*	8	-8	0
COc1ccc(/C=N/Nc2nonc2N)cc1	-7	-5	1	-34	32*	-7	-30	-2
CCOc1ccccc1N(CC(=O)NCCSc1ccccn1)S(=O)(=O)c1ccccc1	-5	·	·	11	9	-2	·	·
O=C(NNC(=S)Nc1ccc(Cl)cc1)c1cccs1	9	2	1	33	8	0	·	·
CC(NS(=O)(=O)c1ccc2c(c1)OCCCO2)C(=O)O (centres undefined)	8	7	1	3	-3	6	·	·
Cc1nc(N2CCCCC2)nc(N2CCCCC2)c1C=O	9	0	1	-25	5	-4	·	·
Cc1nc(/C(=N/O)C(N)=O)cs1	-6	-5	2	8	48*	-5	38*	-1
Cc1cc(OCC(=O)Nn2cnnc2)ccc1Br	-14	-3	1	2	56*	-9	59*	-7
Cc1cccc(C(=O)NNC(=O)c2c(-c3ccccc3Cl)noc2C)c1O	5	·	·	4	39*	10	-4	0
